Results reported in the supplement of paper PMC6555819.

Legend:
Test in all cases: PBM binding z-score (relative to random genomic background probes); higher = stronger binding; sequences stand for … in GC…GCGATTGACAGCGTAGAATGAAGG
[1] = system: PPARg:RXRa DBDmut IVT, anti-RXR (DBD mutation: RXRa K156A/R161A, NR concentration 270 nM, RXRa partner concentration 90 nM)
Summary of the method: (§1)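 For binding z-scores, the reference was random background probes on custom Agilent 4×180K protein-binding microarrays. These arrays were incubated 1 h with ligand-free nuclear receptor dimers in PBS pH 7.4, 2% milk, 0.02% Triton X-100, 1 mM DTT, 0.2 mg/mL BSA and 0.4 mg/ml salmon testes DNA. Fluorescence was scanned after antibody detection of each partner (one per run) and regression-normalized.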

[2] = system: PPARg:RXRa IVT, anti-PPARg (NR concentration 270 nM, RXRa partner concentration 90 nM)
Summary of the method: as §1

[3] = system: PPARg DBDmut:RXRa IVT, anti-PPARg (DBD mutation: PPARg1 K132A/R137A, NR concentration 270 nM, RXRa partner concentration 90 nM)
Summary of the method: as §1

[4] = system: PPARg DBDmut IVT, anti-PPARg (DBD mutation: PPARg1 K132A/R137A, NR concentration 270 nM)
Summary of the method: as §1

[5] = system: PPARg homodimer (NR concentration 180 nM)
Summary of the method: as §1

[6] = system: PXR:RXRa (NR concentration 270 nM, RXRa partner concentration 90 nM)
Summary of the method: as §1

[7] = system: PXR homodimer (NR concentration 270 nM)
Summary of the method: as §1

[8] = system: RARa:RXR (NR concentration 270 nM, RXRa partner concentration 90 nM)
Summary of the method: as §1

[9] = system: RARa homodimer (NR concentration 270 nM)
Summary of the method: as §1

[10] = system: RARb:RXRa (NR concentration 270 nM, RXRa partner concentration 90 nM)
Summary of the method: as §1

| Sequence | PBM binding z-score [1] | PBM binding z-score [2] | PBM binding z-score [3] | PBM binding z-score [4] | PBM binding z-score [5] | PBM binding z-score [6] | PBM binding z-score [7] | PBM binding z-score [8] | PBM binding z-score [9] | PBM binding z-score [10] |
| --- | --- | --- | --- | --- | --- | --- | --- | --- | --- | --- |
| CCTAGTTGGTCGGGAGGTCACACACCGGATATGA | -0.134 | 1.89 | 0.253 | 0.694 | 3.59 | 4.29 | 2.4 | 4.55 | 2.58 | 3.47 |
| CGTAGTTGGTCAAGGTCACACACGCTATAGGTAC | 1.92 | 3.93 | 0.825 | 0.313 | 2.32 | 4.02 | 1.11 | 4.18 | 1.01 | 4.18 |
| GCAGACAGGTGAAACGCAGGTAACGCAGGGTGGC | 0.691 | 0.737 | -0.603 | -0.805 | -0.678 | -0.552 | -0.857 | 0.395 | -0.862 | 0.76 |
| AGAATGAGGTTACCAAAGATCTGGGAAACGCTTG | 3.41 | 3.25 | 0.193 | 0.0654 | 0.163 | 0.907 | -0.203 | 1.77 | -0.536 | 1.98 |
| CCTGCTAGGTCTTGGTCAGCTAATCTACAGTATG | 0.846 | -0.117 | -0.408 | -1.03 | -0.24 | -0.552 | -0.561 | -0.0179 | -1.02 | 0.537 |
| CCTACTGGGCCATTCAGGGGTCATTGATCATATG | 3.55 | 4.44 | -0.679 | -0.364 | 2.13 | 5.18 | 1.05 | 5.59 | 0.603 | 3.03 |
| TCTAGCAGCCCAGAGGGTCACTCAAGAGGTACGG | 0.523 | -0.253 | -0.749 | -0.961 | 0.154 | 1.3 | -0.683 | 2.44 | -0.794 | 1.81 |
| ACTAGCTGGCCAAGGGTCACTCAAGATTAGTCCG | -0.256 | 1.86 | -0.605 | -0.878 | 1.67 | 2.92 | -0.559 | 3.54 | -0.213 | 3.34 |
| CCTACTGGGCCAAAGGTCACTGATTCCAATGCTC | 5.75 | 7.12 | 0.0303 | -0.418 | 3.54 | 5.27 | 1.1 | 6.62 | 1.82 | 4.56 |
| ATCGAAAGGCCGACGAGGTGAGTATACACCGTTT | -0.57 | 0.479 | 0.035 | 0.014 | -0.108 | -0.0744 | -0.0811 | 0.0866 | -0.372 | 1.33 |
| GGAACGAGGGCATCCGAGTTGATAGCATGGCGAT | 2.9 | 2.23 | -0.317 | -0.705 | -0.0747 | 3.67 | 0.048 | 0.949 | -0.37 | 1.78 |
| TCGAGTAGATTAGTCGGGGCATTCAGCCAACATA | 0.609 | -0.356 | -0.764 | -0.113 | -0.53 | -0.262 | -0.468 | -0.389 | -0.665 | -0.416 |
| TCTATTAGTTGAAGGGCAACCGACGAGTCCGTTT | 2.35 | 0.776 | 1.09 | 0.986 | 1.26 | 1 | 1.32 | 0.605 | 0.801 | 1.61 |
| GCATATAGGCAATACAAGGTGAAAGTCCGATTGT | 1.94 | 1.46 | 0.326 | -0.0602 | -0.222 | 0.231 | 0.012 | 0.876 | -0.301 | 0.172 |
| CCGACTGGGGCTGAAAGGTTACCATACCATCCGG | -0.623 | -0.162 | -1.05 | -1.01 | 0.352 | 1.1 | -0.23 | 1.85 | -0.057 | 1.46 |
| TCGAGTAGGTTACCAGTGGGGCATTCAGCTTTCT | 3.82 | 3.43 | -0.827 | -0.418 | 0.236 | -0.206 | -0.913 | 0.372 | -1.02 | 0.865 |
| TCATATAGGTGAAGGTGAAAGTCGAACGATATGA | 6 | 6.13 | 1.24 | 0.938 | 0.35 | 0.448 | 0.0381 | 1.08 | 0.38 | 1.88 |
| GGAACGAGGGCAAGTTGATAGTAGAGTTTGATGG | 3.65 | 2.79 | 0.241 | -0.486 | 0.584 | 0.965 | 1.17 | 0.509 | 0.408 | 2.76 |
| GCTCGTTGGTCAGTAAAAGGTCACACACCGGTCG | 0.994 | 2.63 | 0.257 | 0.405 | 4.91 | 5.35 | 1.21 | 6.7 | 2.93 | 4.48 |
| TCGAGTAGGTTGCCAATGGGGCATTCAGCTTTCT | 0.771 | 0.26 | -0.582 | -1.2 | -1.09 | -0.544 | -1.13 | -0.717 | -1.42 | -0.201 |
| CCTTACGGGTCACTCCGGGTTATAGCATCGGAGT | 1.96 | 3.06 | 0.27 | -0.00571 | 1.92 | 4.6 | -0.199 | 3.88 | 0.188 | 3.37 |
| GGCACGAGGGCATTCGAGTTGATAGCATGGCGAT | 1.63 | 0.977 | -1.13 | -1.45 | -0.356 | 3.77 | 1.72 | 0.606 | -0.627 | 1.95 |

| Sequence | PBM binding z-score [1] | PBM binding z-score [2] | PBM binding z-score [3] | PBM binding z-score [4] | PBM binding z-score [5] | PBM binding z-score [6] | PBM binding z-score [7] | PBM binding z-score [8] | PBM binding z-score [9] | PBM binding z-score [10] |
| --- | --- | --- | --- | --- | --- | --- | --- | --- | --- | --- |
| ACTCGGAGGACAAAGGTCAGAGTTACGCCAGTGA | 0.7 | 3.34 | 0.234 | -0.025 | 4.3 | 4.14 | 0.365 | 5.54 | 1.61 | 4.38 |
| TGTAGCAGGCCAGAGGGTCACTCAAGAGGTACGG | -1.03 | 1.1 | -0.559 | -0.849 | 0.876 | 1.39 | -0.159 | 2.51 | -0.395 | 2.35 |
| TCGAGTAGGTTAGGGGCATTCTGAATGGCGTCGA | 2.23 | 1.58 | -0.74 | -0.137 | 0.496 | 0.244 | 0.106 | 0.337 | -0.415 | 0.807 |
| TCATATAGGTAAAAGGTGATAGTCGGTGTGGTAA | 5.2 | 4.18 | 1.26 | 1.38 | 1.66 | 0.875 | 0.988 | 1.84 | 1.85 | 1.17 |
| ATCTCTAGGCAAAGTTCAGTGAAAGATCGATAGA | 0.488 | 0.697 | 0.713 | 0.549 | 0.889 | 1.8 | 1.43 | 1.02 | 0.783 | 2.54 |
| ATCTCTAGGTAAGTCTCAGTTCAGTGAAGAACGC | 1.77 | 1.38 | 1.04 | 1.5 | 1.22 | 1.23 | 2.14 | 0.749 | 1.44 | 0.564 |
| AGAACGAGGGCAATGAGTTGATAGTACGGGTGGC | 3.34 | 2.4 | -0.466 | 0.0133 | 0.221 | 2 | 6.24 | 0.19 | -0.58 | 2.11 |
| ATCGAAAGGTCGACGAGGTGACTATACACCGTTT | 1.03 | 2.4 | 1.08 | 0.608 | 1.89 | 3.44 | 0.829 | 3.99 | 0.449 | 4.01 |
| CCTGGTAGGTCAATGGTCAGCTAAAGCAGCTCGC | 4.64 | 5.35 | 0.462 | -0.453 | 2.06 | 1.29 | 0.146 | 2.11 | 1.12 | 3.63 |
| GCTAGTTGGTCAGCAAAAGGTCACACACCGGTCG | 0.999 | 2.88 | -0.1 | -0.835 | 4.56 | 5.02 | 1.32 | 5.74 | 2.26 | 4.37 |
| AGTCAAAGTTCAGGTCGAGGTAACGTAAAGCACG | -0.195 | 2.16 | 0.434 | 0.251 | 2.76 | 3.53 | 2.14 | 3.43 | 1.49 | 4.47 |
| CCTTACGGGTCACTGACAGGTTAGAGCATTTGGA | 3.5 | 3.63 | 0.322 | -0.672 | 2.02 | 3.32 | -0.369 | 4.51 | 0.501 | 3.95 |
| GCGACTGGGGCAAAGCACGTTACCATAAGGTTGG | 4.44 | 3.18 | 0.131 | -0.127 | 0.0548 | -0.54 | -0.386 | -0.0632 | -0.156 | 0.573 |
| TCTAGCAGGCCAAAGGGTCACTCAAGAGGTACGG | 1.61 | 2.45 | -0.396 | -0.432 | 2.19 | 2.95 | -0.0548 | 3.89 | 0.234 | 3.74 |
| TAGCCTAGGTCAGTCAGGGGCCAGTATAGAAAGC | 0.759 | 1.71 | 0.0282 | -0.431 | 0.236 | 0.48 | -0.639 | 1.32 | -0.63 | 3.21 |
| ACTCGGAGGACAAAGGTCAGAGCAACGCCAGTGA | 0.873 | 3.67 | 0.771 | -0.247 | 2.78 | 3.99 | 0.422 | 5.03 | 0.859 | 4.58 |
| GCTGCTAGGTCAGGTTGGTCATCTAACGGGTACG | 2.9 | 2.41 | -0.672 | -0.462 | 0.986 | 0.706 | -0.262 | 1.02 | -0.199 | 3.29 |
| ACTAGTTGGTCAGCCGAGGTCACACACAATTCGG | 1.8 | 3.12 | 0.481 | 1.14 | 3.29 | 5.43 | 2.13 | 5 | 1.82 | 3.58 |
| GCTTACGGGTCAAAGGGTATAGCATGAATAGAAT | 4.35 | 5.08 | 1.19 | 2.3 | 2.55 | 4.16 | 0.626 | 5.66 | 0.592 | 4.09 |
| ACTATTAGTTCAGACGAGGGCAACCGATAGGTTG | 0.264 | 0.891 | 0.625 | 0.802 | 0.783 | 3.92 | 2.04 | 0.878 | 0.72 | 2.1 |
| AGAATGAGGTTAAAATCAGGGAAACAGAATACAT | 2.34 | 2.5 | 0.82 | 1.18 | 0.858 | 1.17 | 0.655 | 1.9 | 0.961 | 1.59 |
| TCTTGTAGATCAGCAGGTTAATAAAGCTGGCCAA | 1.69 | 0.368 | 0.134 | 0.645 | -0.332 | 0.185 | -0.721 | 0.556 | 0.0648 | 0.000915 |
